# In the supplement of paper PMC10037445:
# In all, about 2,900 compounds were measured (“NF-kB SEAP reporter activity, fold change vs agonist alone”: median about 0.99, highest 2% from about 2.6 on). Only a selection was taken, and the highest values are over-represented in it overall.
# Experiments:
# [1] = tested on: RAW-Dual; assay: NF-kB SEAP reporter activity, fold change vs agonist alone; higher = enhanced NF-kB activity; details: library stock concentration (final ~1000-fold dilution): 10 mM
# Method in brief: (§1)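 Supernatant from RAW-Dual macrophages was read after 20 hours for IRF by QuantiLuc luminescence and for NF-κB by QuantiBlue absorbance at 620 nm. The cells (50,000 cells/well in DMEM, 384-well plates, 37 °C, 5% CO2) had received 50 nL of library stock by pin tool and, 1 h later, a PRR agonist. Reporter activity is expressed relative to agonist-alone wells as fold change, and wells were flagged cytotoxic if IncuCyte confluency was under 70% of agonist controls in both mask sets.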
# [2] = tested on: RAW-Dual; assay: NF-kB SEAP reporter activity, fold change vs agonist alone; cytotoxicity flag (confluency mask): not cytotoxic; higher = enhanced NF-kB activity
# Method in brief: as §1
# [3] = tested on: RAW-Dual; assay: NF-kB SEAP reporter activity, fold change vs agonist alone; cytotoxicity flag (confluency mask): cytotoxic (confluency <70% of control); higher = enhanced NF-kB activity
# Method in brief: as §1
# [4] = cytotoxicity flag (confluency mask): not cytotoxic, agonist: Imiquimod (TLR7) […]
# [5] = cytotoxicity flag (confluency mask): not cytotoxic, agonist: MPLA (TLR4) […]
# [6] = agonist: ODN 1826 (TLR9) 0.5 ug/mL
# [7] = agonist: Pam2CSK4 (TLR2/6) 0.1 ug/mL
# [8] = agonist: Pam3CSK4 (TLR2/1) 0.1 ug/mL
# [9] = cytotoxicity flag (confluency mask): cytotoxic (confluency <70% of control), agonist: Imiquimod (TLR7) […]
# [10] = cytotoxicity flag (confluency mask): cytotoxic (confluency <70% of control), agonist: MPLA (TLR4) […]
smiles,measurement,setting,value
CNCCC(Oc1ccccc1C)c1ccccc1.Cl (configuration not stated),NF-kB SEAP reporter activity,[1]; [4],1.52
same,NF-kB SEAP reporter activity,[1]; [5],1.15
CNCCC(Oc1ccccc1C)c1ccccc1.Cl (configuration not stated) (library stock concentration (final ~1000-fold dilution): 10 mM),NF-kB SEAP reporter activity,[2]; agonist: LPS (TLR4) 0.1 ug/mL,1.15
same,NF-kB SEAP reporter activity,[2]; [6],0.76
same,NF-kB SEAP reporter activity,[2]; [7],0.791
same,NF-kB SEAP reporter activity,[2]; [8],1.01
NC(=O)C(=Cn1cnc(-c2cc(C(F)(F)F)cc(C(F)(F)F)c2)n1)c1cncnc1 (library stock concentration (final ~1000-fold dilution): 10 mM),NF-kB SEAP reporter activity,[2]; agonist: LPS (TLR4) 0.1 ug/mL,0.331
same,NF-kB SEAP reporter activity,[2]; [6],0.334
same,NF-kB SEAP reporter activity,[2]; [7],0.13
same,NF-kB SEAP reporter activity,[2]; [8],0.148
NC(=O)C(=Cn1cnc(-c2cc(C(F)(F)F)cc(C(F)(F)F)c2)n1)c1cncnc1,NF-kB SEAP reporter activity,[1]; [4],0.765
same,NF-kB SEAP reporter activity,[1]; [5],0.772
COc1cc2ncnc(Nc3ccc(Oc4ccccc4)cc3C)c2cc1OC.Cl,NF-kB SEAP reporter activity,[1]; [4],1.37
same,NF-kB SEAP reporter activity,[1]; [5],0.792
COc1cc2ncnc(Nc3ccc(Oc4ccccc4)cc3C)c2cc1OC.Cl (library stock concentration (final ~1000-fold dilution): 10 mM),NF-kB SEAP reporter activity,[2]; agonist: LPS (TLR4) 0.1 ug/mL,1.05
same,NF-kB SEAP reporter activity,[2]; [6],0.422
same,NF-kB SEAP reporter activity,[2]; [7],0.297
same,NF-kB SEAP reporter activity,[2]; [8],0.42
CN(C)CC1CCn2cc(c3ccccc32)C2=C(C(=O)NC2=O)c2cn(c3ccccc23)CCO1.Cl (configuration not stated) (library stock concentration (final ~1000-fold dilution): 10 mM),NF-kB SEAP reporter activity,[3]; agonist: LPS (TLR4) 0.1 ug/mL,3.03
same,NF-kB SEAP reporter activity,[3]; [6],0.276
same,NF-kB SEAP reporter activity,[3]; [7],1.55
same,NF-kB SEAP reporter activity,[3]; [8],1.77
CN(C)CC1CCn2cc(c3ccccc32)C2=C(C(=O)NC2=O)c2cn(c3ccccc23)CCO1.Cl (configuration not stated),NF-kB SEAP reporter activity,[1]; [9],1.68
same,NF-kB SEAP reporter activity,[1]; [10],2.13
O=C(Nc1ccc([N+](=O)[O-])cc1O)Nc1ccccc1Br,NF-kB SEAP reporter activity,[1]; [9],1.47
same,NF-kB SEAP reporter activity,[1]; [10],1.48
O=C(Nc1ccccc1)c1cc([N+](=O)[O-])ccc1Cl,NF-kB SEAP reporter activity,[1]; [4],1.37
same,NF-kB SEAP reporter activity,[1]; [5],0.89
O=C(Nc1ccccc1)c1cc([N+](=O)[O-])ccc1Cl (library stock concentration (final ~1000-fold dilution): 10 mM),NF-kB SEAP reporter activity,[2]; agonist: LPS (TLR4) 0.1 ug/mL,0.722
same,NF-kB SEAP reporter activity,[2]; [6],0.873
same,NF-kB SEAP reporter activity,[2]; [7],0.881
same,NF-kB SEAP reporter activity,[2]; [8],0.836
CS(=O)(=O)Nc1ccc([N+](=O)[O-])cc1Oc1ccccc1,NF-kB SEAP reporter activity,[1]; [4],0.516
same,NF-kB SEAP reporter activity,[1]; [5],1.08
O=C(Nc1ccc([N+](=O)[O-])cc1O)Nc1ccccc1Br (library stock concentration (final ~1000-fold dilution): 10 mM),NF-kB SEAP reporter activity,[3]; agonist: LPS (TLR4) 0.1 ug/mL,2.98
same,NF-kB SEAP reporter activity,[3]; [6],2.14
same,NF-kB SEAP reporter activity,[3]; [7],0.989
same,NF-kB SEAP reporter activity,[3]; [8],1.7
CS(=O)(=O)Nc1ccc([N+](=O)[O-])cc1Oc1ccccc1 (library stock concentration (final ~1000-fold dilution): 10 mM),NF-kB SEAP reporter activity,[2]; agonist: LPS (TLR4) 0.1 ug/mL,1.05
same,NF-kB SEAP reporter activity,[2]; [6],0.993
same,NF-kB SEAP reporter activity,[2]; [7],0.937
same,NF-kB SEAP reporter activity,[2]; [8],0.873
FC(F)F.N=C(N)NCCCC1NC(=O)C(CCCCN)NC(=O)C(Cc2ccc(O)cc2)NC(=O)C(CC(=O)O)NC(=O)CNC1=O.O=C(O)C(F)(F)F.O=CO (configuration not stated) (library stock concentration (final ~1000-fold dilution): 10 mM),NF-kB SEAP reporter activity,[2]; agonist: LPS (TLR4) 0.1 ug/mL,1.23
same,NF-kB SEAP reporter activity,[2]; [6],0.997
same,NF-kB SEAP reporter activity,[2]; [7],1.14
same,NF-kB SEAP reporter activity,[2]; [8],0.899
FC(F)F.N=C(N)NCCCC1NC(=O)C(CCCCN)NC(=O)C(Cc2ccc(O)cc2)NC(=O)C(CC(=O)O)NC(=O)CNC1=O.O=C(O)C(F)(F)F.O=CO (configuration not stated),NF-kB SEAP reporter activity,[1]; [4],0.972
same,NF-kB SEAP reporter activity,[1]; [5],1.04
COc1cc(-c2cc(-c3cccc(O)c3)cnc2N)cc(OC)c1OC,NF-kB SEAP reporter activity,[1]; [4],1.24
same,NF-kB SEAP reporter activity,[1]; [5],1.77
COc1cc(-c2cc(-c3ccc(N4CCNCC4)cc3)cnc2C)cc(OC)c1OC,NF-kB SEAP reporter activity,[1]; [4],1.28
same,NF-kB SEAP reporter activity,[1]; [5],1.94
c1cc(-c2cnn3cc(-c4ccc(N5CCNCC5)cc4)cnc23)c2cccnc2c1 (library stock concentration (final ~1000-fold dilution): 10 mM),NF-kB SEAP reporter activity,[3]; agonist: LPS (TLR4) 0.1 ug/mL,0.202
same,NF-kB SEAP reporter activity,[3]; [6],0.193
same,NF-kB SEAP reporter activity,[3]; [7],0.0775
same,NF-kB SEAP reporter activity,[3]; [8],0.149
COc1cc(-c2cc(-c3cccc(O)c3)cnc2N)cc(OC)c1OC (library stock concentration (final ~1000-fold dilution): 10 mM),NF-kB SEAP reporter activity,[2]; agonist: LPS (TLR4) 0.1 ug/mL,1.87
same,NF-kB SEAP reporter activity,[2]; [6],1.54
same,NF-kB SEAP reporter activity,[2]; [7],1.09
same,NF-kB SEAP reporter activity,[2]; [8],1.39
COc1cc(-c2cc(-c3ccc(N4CCNCC4)cc3)cnc2C)cc(OC)c1OC (library stock concentration (final ~1000-fold dilution): 10 mM),NF-kB SEAP reporter activity,[2]; agonist: LPS (TLR4) 0.1 ug/mL,3.37
same,NF-kB SEAP reporter activity,[2]; [6],0.202
same,NF-kB SEAP reporter activity,[2]; [7],1.29
same,NF-kB SEAP reporter activity,[2]; [8],1.57
c1cc(-c2cnn3cc(-c4ccc(N5CCNCC5)cc4)cnc23)c2cccnc2c1,NF-kB SEAP reporter activity,[1]; [9],0.258
same,NF-kB SEAP reporter activity,[1]; [10],0.269
C[C@@H]1O[C@@H](O[C@H]2[C@H](OC(=O)[C@]34CCC(C)(C)C[C@H]3C3=CC[C@@H]5[C@@]6(C)C[C@H](O)[C@H](O[C@@H]7O[C@H](CO)[C@@H](O)[C@H](O)[C@H]7O)[C@@](C)(CO)[C@@H]6CC[C@@]5(C)[C@]3(C)CC4)O[C@H](CO)[C@@H](O)[C@@H]2O)[C@H](O)[C@H](O)[C@H]1O[C@@H]1OC[C@@H](O)[C@H](O)[C@H]1O (library stock concentration (final ~1000-fold dilution): 10 mM),NF-kB SEAP reporter activity,[2]; agonist: LPS (TLR4) 0.1 ug/mL,1.11
same,NF-kB SEAP reporter activity,[2]; [6],0.984
same,NF-kB SEAP reporter activity,[2]; [7],1.04
same,NF-kB SEAP reporter activity,[2]; [8],1.19
C[C@@H]1O[C@@H](O[C@H]2[C@H](OC(=O)[C@]34CCC(C)(C)C[C@H]3C3=CC[C@@H]5[C@@]6(C)C[C@H](O)[C@H](O[C@@H]7O[C@H](CO)[C@@H](O)[C@H](O)[C@H]7O)[C@@](C)(CO)[C@@H]6CC[C@@]5(C)[C@]3(C)CC4)O[C@H](CO)[C@@H](O)[C@@H]2O)[C@H](O)[C@H](O)[C@H]1O[C@@H]1OC[C@@H](O)[C@H](O)[C@H]1O,NF-kB SEAP reporter activity,[1]; [4],0.83
same,NF-kB SEAP reporter activity,[1]; [5],1.01
